Rows were chosen to be rich in hits. Some 2.3% of all compounds tested hit in one or more screens of this group.
M1 ag parental: M1 agonist counterscreen hit in parental CHO-K1 cells; Fluo-8 calcium fluorescence; scaled to maximal ATP response, vehicle zero; hit rate 0.48% among 360,000; activation, % at 3 µM; in the data active = activation above about 15%;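 also: untransfected CHO-K1 host cells lacking M1 receptor as counterscreen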
M1 ag: human M1 muscarinic receptor agonism | activation, % at 3 µM | P11229 | CHO-K1 hM1, Fluo-8 calcium fluorescence, agonist mode; 0% DMSO, 100% acetylcholine EC100 | hit rate 0.33% among 360,000;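 active = activation above the run's mean compound activation plus 3 SD, cut at about 16% in these data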;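 also: peak over basal fluorescence ratio within a 140 s kinetic read after compound addition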
Target sequence (P11229 whole entry, looked up): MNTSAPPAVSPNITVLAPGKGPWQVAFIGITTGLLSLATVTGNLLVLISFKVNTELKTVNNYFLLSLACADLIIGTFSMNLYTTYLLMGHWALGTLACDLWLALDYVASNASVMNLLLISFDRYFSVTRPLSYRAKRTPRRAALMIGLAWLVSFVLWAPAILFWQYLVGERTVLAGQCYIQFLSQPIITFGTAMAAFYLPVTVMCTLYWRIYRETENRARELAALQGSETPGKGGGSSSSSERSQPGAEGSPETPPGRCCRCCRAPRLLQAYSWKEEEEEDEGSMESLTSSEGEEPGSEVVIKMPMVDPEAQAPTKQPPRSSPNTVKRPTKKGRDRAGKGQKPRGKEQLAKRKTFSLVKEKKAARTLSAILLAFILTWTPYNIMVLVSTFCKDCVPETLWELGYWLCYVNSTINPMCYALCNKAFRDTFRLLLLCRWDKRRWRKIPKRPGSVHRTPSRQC
CHRM1 PAM: potentiates human M1 receptor response to acetylcholine; hit rate 0.088% among 360,000; CHO-K1 hM1, Fluo-8 calcium fluorescence, ACh EC20; 0% = ACh EC20, 100% = maximal ACh; P11229; activation, % at 3 µM; AID 588819; in the data active = activation above about 19%, passing the limit was not always enough
M1 PAM parental: M1 PAM counterscreen hit in parental CHO-K1 cells; ATP EC20, Fluo-8 calcium fluorescence; 0% at ATP EC20, 100% at ATP max; hit rate 0.02% among 360,000; activation, % at 3 µM;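 active = activation above the run cutoff, the mean activation of all test compounds plus 3 SD, cut at about 40% in these data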;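 also: peak over basal fluorescence ratio in a 140 s read after ATP addition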
CHRM1 antagonist: blocks human M1 muscarinic receptor; CHO-K1 hM1, Fluo-8 calcium fluorescence, ACh EC80 antagonist; inhibition, % at 3 µM; AID 588852; hit rate 1.3% among 360,000;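 active = percent inhibition above its own plate's cutoff, namely the mean of that plate's compound wells plus 3 SD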;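 also: peak over basal fluorescence ratio during 140 s after agonist addition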
CHO-K1 Ca antag: M1 antagonist counterscreen hit in parental CHO-K1 cells; ATP-induced calcium, Fluo-8 fluorescence; inhibition, % at 3 µM; hit rate 0.6% among 360,000; AID 602250;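 active = inhibition above a per-plate cutoff, the plate's mean sample inhibition plus 3 SD, cut at about 24% in these data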
Hits are given with their value; – = inactive.

SMILES	M1 ag parental	M1 ag	CHRM1 PAM	M1 PAM parental	CHRM1 antagonist	CHO-K1 Ca antag
COC(=O)CN(c1cc([N+](=O)[O-])ccc1OC)S(C)(=O)=O	17	–	–	–	–	–
O=C(COC(=O)CNC(=O)C1CCCCC1)Nc1ccccc1Cl	–	–	–	–	–	–
Cc1ccc(N(CC(=O)NC2CCCCC2)S(=O)(=O)c2c(C)noc2C)cc1	–	–	–	–	–	–
COC(=O)C=C1CCC2C3CC(F)C4(O)CC(=O)CCC4(C)C3C(=O)CC12C (centres undefined)	–	–	–	–	–	–
CC(/C=N/NC(=O)c1sc(N)nc1C)=C\c1ccccc1	–	25	–	–	–	–
CCOC(=O)C1CCCN(c2cc(=O)n(C3CCCCC3)c(=O)[nH]2)C1 (centres undefined)	–	31	–	–	–	–
COc1ccc(CN(C)C(=O)CNC(=O)c2ccc3ccccc3c2)c(OC)c1	–	–	–	–	–	–
COc1ccc(NC(=O)c2c(F)c(F)c(F)c(F)c2F)cc1Cl	–	–	–	–	–	31.9
COCCN1CCC(CNCc2cn[nH]c2-c2ccc(C)c(C)c2)C1 (centres undefined)	–	–	–	–	–	–
Cc1nn(CC(O)CN2c3ccccc3Sc3ccccc32)c(C)c1Br (centres undefined)	18	–	–	–	–	–
CN1CCN(C(=O)c2ccc(COc3ccc(C(C)(C)C)cc3)o2)CC1	–	–	–	–	38.9	–
c1ccc(COc2ccc(OCCCCN3CCCCC3)cc2)cc1	–	–	–	–	34.6	–
CNC(=O)/C(C#N)=C\c1cc(C)n(-c2ccc(N3CCOCC3)cc2)c1C	–	–	–	–	–	30.6
O=C(Nc1cccc(C(F)(F)F)c1)N1CCC(c2nc(-c3ccc(F)cc3)no2)CC1	–	–	–	–	65	–
Nc1nnc(CSCc2ccc(Cl)cc2)s1	–	–	–	–	–	–
COc1ccc(NC(=O)Nc2ccc(F)c(Cl)c2)cc1	–	–	–	–	–	–
C[N+]1(CC2COC3(CCCCC3)O2)CCCC1 (centres undefined)	–	–	–	–	–	–
CC1Cc2ccccc2N1C(=O)CN1CCCCC1 (centres undefined)	–	–	–	–	–	–
CCN(CC(=O)Nc1cc(Cl)ccc1C)C(=O)C1CCN(c2ncnc3sc(C)c(C)c23)CC1	–	–	–	–	37.0	–
COc1ccc(Cl)cc1NC(=O)CCN1C(=O)C2C3CCC(C3)C2C1=O (centres undefined)	–	–	–	–	–	–
OCCCCNCc1ccc(OCc2ccc(Cl)cc2Cl)cc1	–	–	–	–	35	–
CCc1c(O)nc(SCC(=O)Nc2ccccc2)n(-c2ccccc2C)c1=O	–	–	29	–	–	–
Cc1nonc1OCCNCCNc1ccccc1[N+](=O)[O-]	–	–	–	–	–	27
CCCNC(=O)C1(C)CCN(C(=O)c2oc3ccccc3c2C)C1 (centres undefined)	–	–	–	–	–	–
CCc1ccc(S(=O)(=O)NCc2ccc(C(=O)NCCN(Cc3ccccc3)C(C)C)cc2)cc1	–	–	–	–	68	–
SMILES	M1 ag parental	M1 ag	CHRM1 PAM	M1 PAM parental	CHRM1 antagonist	CHO-K1 Ca antag
Cc1nc(S/C(=C/c2ccc(-c3cc(Cl)ccc3C)o2)C(=O)O)n[nH]1	–	–	–	–	–	–
OC1c2cc(Br)ccc2N=C2CCCN21 (centres undefined)	–	–	–	–	–	–
O=C(Nc1ccc([N+](=O)[O-])cc1)Nc1ccc(OC(F)F)c(Cl)c1	32	–	–	–	40	25
CCN(CC)C(=O)[C@H]1C[C@H](CC(=O)NC/C=C(\C)CCC=C(C)C)C(=O)N2CCc3c([nH]c4cc(CCC(=O)N(C)C)ccc34)[C@]12C	–	–	–	–	–	–
Cc1ccc(NC(=O)COc2cccc(C)c2C)cc1S(=O)(=O)N1CCCCCC1	–	–	–	–	–	–
CCOc1cc2c(cc1/C=C(/C#N)c1ccc(C(=O)O)cc1)OCO2	18	–	–	–	–	–
O=C(NCCc1ccc(F)cc1)c1cccc2c1C(=O)c1ccc(N3CCC(Cc4ccccc4)CC3)cc1S2(=O)=O	–	20	–	–	–	–
COCc1cc([C@@H]2C[C@H]3CN(c4ccccc4)C(=O)[C@]34CCCN24)ccc1OC	–	–	–	–	57.4	–

Screens from PubChem.
